The results in this text go back to PubChem BioAssay.

A word on the inhibition: it is the relative decrease from the control value, in per cent.

Active and inactive are the calls of the source. Unless noted, no stated cut-off is given here; in the data, active means inhibition above about 80%; inactive means the rest.

A short description of experiment [1]: growth inhibition, single agent or in combination, cell-based, chromothripsis tumors, cisplatin or BGB combos (AID 1671449).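 Further: cells exposed for 96 hours; 0% = vehicle DMSO and 100% = killing by high DMSO.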 Conditions: LFS_MB_P medulloblastoma cells.
The nature of experiment [2]: growth inhibition, single agent and combos, cell-based, chromothripsis tumors, cisplatin or BGB combos (AID 1671450).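 Further: cells exposed to compound for four days; 0% = vehicle DMSO and 100% = cell killing by high DMSO.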 Conditions: HDN33 neuroblastoma cells, stronger effect = higher value.
Experiment [3] is described as follows: growth inhibition, single agents and combos, ICB984, cell-based, cisplatin or BGB combos, synergistic combos for chromothripsis tumors (AID 1671451; call rule not given here;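 further: cells exposed for 96 hours before readout; 0% = vehicle DMSO and 100% = killing by high DMSO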). Conditions: ICB984 medulloblastoma cells, drug combinations, stronger effect = higher value.
Experiment [4] can be described thus: growth inhibition, single agents and combos, LFS_MB_1R, cell-based, cisplatin or BGB combos, synergistic combos for chromothripsis tumors (AID 1671452).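 Further: cells exposed for 96 hours before readout.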 Conditions: LFS_MB_1R medulloblastoma cells, stronger effect = higher value.
A short description of experiment [5]: growth inhibition, single agents and combos, HTB85, cell-based, BGB or cisplatin IC20 combos, synergistic combos for chromothripsis tumors (AID 1671453).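 Further: cells exposed for 96 hours before readout; 0% = vehicle DMSO and 100% = high DMSO killing control.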 Conditions: HTB85 osteosarcoma cells, drug combinations, stronger effect = higher value.
Experiment [6] is described as follows: growth inhibition, single agents and combos, CRL2098, cell-based, BGB or cisplatin IC20 combos, synergistic combos for chromothripsis tumors (AID 1671454).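 Further: cells exposed for 96 h before readout; 0% = vehicle DMSO and 100% = killing by high DMSO.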 To be noted: CRL2098 osteosarcoma cells, drug combinations, stronger effect = higher value.
A short description of experiment [7]: growth inhibition, single agents and combos, HD-MB03, cell-based, BGB or cisplatin IC20 combos, synergistic combos for chromothripsis tumors (AID 1671455; in the data active means inhibition above about 83%;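 further: 0% = vehicle DMSO and 100% = high DMSO as cytotoxic control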). To be noted: HD-MB03 medulloblastoma cells, stronger effect = higher value.
A short description of experiment [8]: growth inhibition, single agents and combos, UWB1.289, cell-based, BGB or cisplatin combos, synergistic combos for chromothripsis tumors (AID 1671456).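 Further: cells exposed to compound for four days; 0% = vehicle DMSO and 100% = killing by high DMSO.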 Conditions: UWB1.289 ovarian carcinoma cells, stronger effect = higher value.
A short description of experiment [9]: growth inhibition, single agents and combos, LFS_MB_2R, cell-based, cisplatin combos, synergistic combos for chromothripsis tumors (AID 1671457).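 Further: cells exposed to compound for four days before readout.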 Conditions: LFS_MB_2R medulloblastoma cells, stronger effect = higher value.
The nature of experiment [10]: growth inhibition, MDA-MB-436, cell-based, BGB or cisplatin combos, synergistic combos for chromothripsis tumors (AID 1671458; call rule not given here;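 further: cells exposed for 96 hours; 0% = vehicle DMSO and 100% = killing by high DMSO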). Conditions: MDA-MB-436 breast carcinoma growth inhibition, drug combinations, stronger effect = higher value.
Experiment [11] can be described thus: UWB1.289_BRCA1 ovarian cancer growth, cell-based, BGB or cisplatin combinations (AID 1671459). To be noted: UWB1.289 BRCA1 ovarian carcinoma, drug combinations, stronger effect = higher value.
A short description of experiment [12]: drug combination toxicity in non-malignant astrocytes – cell-based, BGB or cisplatin IC20 combos, cytotoxicity control for chromothriptic childhood tumor combination screen (AID 1671460).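 Further: cells exposed to compounds for 96 hours before viability readout; 0% = vehicle and 100% = killing control.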 To be noted: Human astrocytes, viability inhibition, drug combinations, at 0.5 µM, stronger effect = higher value.
Experiment [13] is described as follows: BT084 cell growth, single and combined drugs, ICGC_MB145, cisplatin and BGB IC40 combos (AID 1671461).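 Further: cells exposed to drugs for 96 hours; 0% = vehicle DMSO and 100% = high DMSO full killing control.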 To be noted: BT084 medulloblastoma cells, drug combinations, stronger effect = higher value.
Experiment [14] is described as follows: RCMB18 cell growth, single agent and combined, cisplatin and BGB IC40 combos (AID 1671462).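 Further: cells exposed to compound for four days.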 To be noted: RCMB18 medulloblastoma cells, stronger effect = higher value.
Experiment [15] is described as follows: CRL1545 cell growth, single agent and combined, cisplatin and BGB IC20 combos (AID 1671464).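 Further: cells exposed to compound for 96 hours before readout; 0% = vehicle DMSO and 100% = high DMSO killing control.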 To be noted: CRL1545 osteosarcoma cells, stronger effect = higher value.
The nature of experiment [16]: compounds altering circadian rhythm period length – cell-based, LOPAC library, luminescence reporter (AID 2774; call rule not given here;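 further: values are relative to mean of DMSO wells on each plate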). To be noted: circadian reporter cells, at 7 µM, actives lie on both sides.
[17] abbreviates: measured here: combination with BGB IC40, at 0.05 µM.
Setting [18] is: measured here: with BGB IC20 combination, at 0.5 µM.
[19] abbreviates: measured here: with cisplatin IC20 combination, at 0.5 µM.
[20] abbreviates: measured here: combination with cisplatin, at 0.5 µM.
Where [21] appears, read: measured here: combination with cisplatin, at 5 µM.

`O=c1[nH]c(=O)n(C2OC(CO)C(O)C2O)cc1F` (stereo not given): the inhibition in [1] (at 0.5 µM, stronger effect = higher value) is -2.55% (inactive); in [1] (measured here: combination with BGB IC20, at 0.005 µM) it was -22.7%; in experiment [1] (measured here: combination with BGB IC40, at 0.005 µM) it was -24.2%; in experiment [1] (setting [17]), -0.747%; in experiment [1] (measured here: combination with cisplatin, at 0.5 µM, stronger effect = higher value) it was -21.6%; in [1] (measured here: combination with cisplatin, at 5 µM, stronger effect = higher value) it was 22.1%. Also, the inhibition in experiment [2] (BGB combo, at 5 µM) is 98.3%; in [2] (at 0.5 µM) it was 71.5% (inactive); in experiment [2] (cisplatin combo, at 5 µM), 97.9%; in experiment [2] (setting [18]), 69.4%; in experiment [2] (setting [19]), 68.6%; in experiment [2] (single agent, at 5 µM) it was 98.1%. For the same compound, the inhibition in experiment [3] (BGB IC20 combo, at 0.005 µM) was 26.6%; in experiment [3] (BGB IC40 combo, at 0.005 µM) it was 32%; in experiment [3] (BGB IC40 combo, at 0.05 µM), 86.4%; in [3] (at 0.5 µM), -9.47% (inactive); in [3] (cisplatin combo, at 0.05 µM) it was 86.4%; in experiment [3] (cisplatin combo, at 0.5 µM) it was -24.4%. For the same compound, the inhibition in experiment [3] (cisplatin combo, at 5 µM) was -10.9%; in [3] (measured here: 5 uM single agent, at 5 µM), -6.81%; in [4] (at 0.5 µM), -13.3% (inactive); in experiment [4] (setting [17]), -3.21%; in experiment [4] (setting [20]), -2.35%; in experiment [4] (setting [21]), 44.8%. The inhibition in experiment [5] (at 0.5 µM) is 22% (inactive); in experiment [5] (measured here: with BGB IC20, at 0.5 µM), -3.46%; in [5] (measured here: with BGB IC20, at 5 µM), 59.1%; in experiment [5] (measured here: with cisplatin IC20, at 0.5 µM) it was 26.3%; in experiment [5] (measured here: with cisplatin IC20, at 5 µM), 57.2%; in experiment [5] (single agent, at 5 µM), 76.2%. Also, the inhibition is -23.1% (inactive) in experiment [6] (at 0.5 µM); -14.1% in experiment [6] (measured here: combination with BGB at IC20, at 0.5 µM); -20.6% in experiment [6] (measured here: combination with cisplatin at IC20, at 0.5 µM); 66.9% (inactive) in [7] (at 0.5 µM); 71.1% in [7] (measured here: combo with BGB at IC20, at 0.5 µM); 54% in experiment [7] (measured here: combo with cisplatin at IC20, at 0.5 µM). In addition, the inhibition in experiment [8] (at 0.5 µM) is 33.5% (inactive); in [8] (measured here: inhibition with BGB combination, at 0.05 µM), -10.9%; in experiment [8] (measured here: inhibition with cisplatin combination, at 0.05 µM), 10.1%; in [9] (at 0.5 µM) it was -12.7% (inactive); in experiment [9] (setting [20]) it was -4.31%; in [9] (setting [21]) it was 6.83%. For the same compound, the inhibition in experiment [10] (at 0.5 µM) is 45.1% (inactive); in [10] (measured here: BGB combination, at 0.5 µM), 27.6%; in experiment [10] (measured here: BGB combination, at 5 µM), 83.1%; in [10] (measured here: cisplatin combination, at 0.5 µM) it was 39.9%; in experiment [10] (measured here: cisplatin combination, at 5 µM) it was 86.1%; in experiment [11] (BGB combination, concentration series, at 5 µM), 110%. The inhibition in experiment [11] (at 0.5 µM) is 40.6% (inactive); in experiment [11] (cisplatin combination, concentration series, at 5 µM) it was 118%; in experiment [12] it was 57.3% (inactive); in experiment [12] (measured here: combo with BGB IC20), 56.2%; in experiment [12] (measured here: combo with cisplatin IC20) it was 38.9%; in experiment [13] (at 0.5 µM), -22.9% (inactive). Further, the inhibition in experiment [13] (cisplatin combination, at 0.5 µM) is -18.4%; in [13] (cisplatin combination, at 5 µM), -1.49%; in experiment [13] (measured here: BGB IC40 combination 0.05 uM, at 0.05 µM) it was 2.24%; in experiment [13] (single agent, at 5 µM), 11.9%; in experiment [14] (at 0.5 µM) it was 33.4% (inactive); in experiment [14] (cisplatin combo, at 5 µM), 75.4%. In addition, the inhibition is 14.4% in experiment [14] (measured here: BGB IC40 combination, at 0.05 µM); 45.3% in experiment [14] (setting [20]); 63.7% in experiment [14] (single agent, at 5 µM); 82.5% (active) in [15] (at 0.5 µM); 77.3% in experiment [15] (setting [18]); 85.1% in [15] (setting [19]). Also, the inhibition in experiment [15] (single agent, at 0.05 µM) stood at 57.8%; in experiment [15] (single agent, at 5 µM) it was 99.7%.
Regarding `CN1CCC23CCCC[C@H]2C1Cc1ccc(O)cc13` (stereo not given in full), the period change in experiment [16] is -0.06 h (inactive).
For `Nc1ncnc2c1ncn2C1OC2COP(O)(=S)O[C@@H]2[C@@H]1O` (stereo not given in full), the period change in experiment [16] is -0.125 h (inactive).
On the same count and under the same terms, in the case of `CP(=O)(O)CCCN` it was -0.005 h (inactive); in that of `CC1=C[C@@H]2c3cccc4[nH]cc(c34)C[C@H]2N(C)C1`, 0.28 h (inactive).
As for `CN1C[C@@H](CS(=O)(=O)N(C)C)C[C@@H]2c3cccc4c3c(cn4C)C[C@H]21`, the period change in experiment [16] was -0.105 h (inactive).
The same measure, in the same setting: to `Oc1ccc2c3c1O[C@H]1[C@@H](O)CC[C@@]4(O)C(C2)N(CC2CCC2)CCC314` (stereo not given in full) belongs -0.2 h (inactive); to `CC(C)[C@@]1(NC(=O)[C@@H]2C=C3c4cccc5[nH]cc(c45)C[C@H]3N(C)C2)O[C@@]2(O)[C@@H]3CCCN3C(=O)[C@H](Cc3ccccc3)N2C1=O`, 0.465 h (inactive).
